Test results reported in PubChem BioAssay AID651661 (Broad Institute, 2012).
Several values for one entry are separate records, joined by “and”; a condition that tells them apart may be missing. Identical values can stand only once. Out of some 350,000 compounds screened, about 2,300 (0.66%) were called active.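 How the source made its calls: active means mean inhibition of at least 50% after viability correction, with every replicate also passing that limit; inconclusive means mean reaches 50% but only one of two replicates passes; inactive means the rest.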 The sample as a whole holds a higher share of actives than the screen did. Some compounds were tested as several samples or in several runs, with calls that do not always agree.

Test: EWS/Fli-driven NR0B1 reporter inhibitors, primary screen, A673 cells, NR0B1 luciferase, luminescence, MLPCN library (AID 651661);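 further: firefly luciferase signal divided by Alamar Blue viability fluorescence both relative to DMSO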
Settings: viability-normalised, at 12.6 µM, stronger effect = higher value

Structure (SMILES)	inhibition
C[C@H](CO)N1C[C@H](C)[C@@H](CN(C)C(=O)NC2CCCCC2)Oc2c(NC(=O)Nc3ccc(F)cc3)cccc2C1=O	4.64% (inactive)
C[C@H]1CN([C@@H](C)CO)C(=O)Cc2cc(NS(=O)(=O)c3ccccc3)ccc2O[C@H]1CN(C)Cc1ccc(C(=O)Nc2ccccc2N)cc1	-7.96% (inactive)
COc1ccc(/C=C2/SC(=O)N(CCCCCC(=O)Nc3ccccc3C(=O)O)C2=S)cc1	55.1% (active)
O=C(C[C@H]1C=C[C@@H](NC(=O)NC2CCCCC2)[C@@H](CO)O1)NCc1ccc(Cl)cc1	-5.17% (inactive)
O=C(CSc1ncn[nH]1)Nc1ccc(Br)cc1Br	-25.6% (inactive)
C[C@@H]1CCCCO[C@H](CN(C)CC2CCCCC2)[C@H](C)CN([C@H](C)CO)C(=O)c2cc(NS(=O)(=O)c3ccc(F)cc3)ccc2O1	24.8% (inactive)
COc1ccccc1S(=O)(=O)N1C[C@@H]2N[C@H](C1)C2c1ccc(-c2cccc(C)c2)cc1 (stereo partly drawn)	61.1% (active) and 2.71% (inactive)
O=C(Nc1ccc(N2CCCCC2)cc1)c1cc(S(=O)(=O)N2CCOCC2)ccc1F	0.758% (inactive)
COC(=O)C[C@@H]1CC[C@@H]2[C@H](COc3ccc(NC(=O)Nc4cccc(F)c4)cc3C(=O)N2C)O1	33.6% (inactive)
O=C(OC12CC3CC(CC(C3)C1)C2)c1ccc(NCc2cc(O)ccc2O)cc1	30.8% (inactive)
CN(C)C(=O)[C@@H]1[C@@H](CO)[C@@H]2Cn3c(ccc(-c4ccncc4)c3=O)[C@H]1N2C(=O)NC1CCCC1	-5.42% (inactive)
COc1ccc(S(=O)(=O)N(C)C[C@@H]2Oc3ccc(NC(=O)C4CC4)cc3CC(=O)N([C@@H](C)CO)C[C@H]2C)cc1	-1.28% (inactive)
COc1ccc(S(=O)(=O)Nc2ccc3c(c2)C(=O)N([C@H](C)CO)C[C@@H](C)[C@H](CN(C)C(=O)Nc2ccc4c(c2)OCO4)O3)cc1	0.75% (inactive)
CC(=O)Nc1ccc(S(=O)(=O)Nc2ccc(N3CCCCC3)cc2)cc1	63.2% (active)
Cc1ccc(-c2cn3cc(C)ccc3n2)cc1	66.7% (active)
NC1=CC(=O)C(=O)c2cccnc21	57.3% (active)
COc1ccc(CN(C)C[C@@H]2OCCCC[C@@H](C)Oc3ccc(NC(=O)Nc4ccc(C(F)(F)F)cc4)cc3C(=O)N([C@H](C)CO)C[C@H]2C)cc1	53.9% (active)
CO[C@H]1CN(C)C(=O)c2cc(NC(=O)C3CC3)ccc2OC[C@@H](C)N(CCc2ccccc2)C[C@H]1C	-1.43% (inactive)
O=C1/C(=C\c2ccc([N+](=O)[O-])cc2)CS(=O)(=O)C/C1=C/c1ccc([N+](=O)[O-])cc1	74.9% (active)
COc1ccc(S(=O)(=O)N(C)C[C@H]2Oc3c(NS(=O)(=O)c4cccs4)cccc3C(=O)N([C@H](C)CO)C[C@@H]2C)cc1	0.582% (inactive)
S=C(NCc1ccc2c(c1)OCO2)NCc1ccco1	-23.2% (inactive)
Clc1cccc(-c2nc(NCC3CCCO3)c3ccccc3n2)c1 (stereo not drawn)	15.1% (inactive)
OCCN1CCN(C(=S)c2ccc(-c3ccccc3)cc2)CC1	69% (active)
COc1ccc2c3c(n(C)c2c1)[C@H](CO)N(CC1CCOCC1)CC31CCN(C(C)=O)CC1	0.574% (inactive)
CCCC#Cc1ccc2c(c1)O[C@H](CN(C)C(=O)C1CCCCC1)[C@H](C)CN([C@H](C)CO)S2(=O)=O	9.13% (inactive)

Structure (SMILES)	inhibition
Cc1ccc(-n2c(-c3ccc(Cl)cc3)n[nH]c2=S)cc1	3.61% (inactive)
O=C(C1CC(=O)N(C2CCCCC2)C1)N1CCN(c2ccccc2)CC1 (stereo not drawn)	2.44% (inactive)
COc1cc(SC)ccc1C(=O)NNC(=O)C1COc2ccccc2O1 (stereo not drawn)	-2.85% (inactive)
CO[C@@H]1CN(C)C(=O)c2ccc(NC(=O)c3ccc(F)cc3)cc2OC[C@H](C)N(C)C[C@H]1C	4.5% (inactive)
CCn1c(/C=N/NC(=O)c2ccc(OC)cc2)nc2ccccc21	75.2% (active)
O=C(Nc1ccncc1)c1cc(-c2ccccn2)nc2ccc(Br)cc12	17% (inactive)
CC(=O)N1[C@H](CO)[C@H](c2ccc(-c3ccccc3)cc2)[C@H]1CNC(=O)NC(C)C	0.423% (inactive)
CC(C)CNC(=O)C(=O)Nc1ccc(N(C)C)cc1	-41.5% (inactive)
CCCN1C[C@@H](C)[C@@H](OC)CN(C)C(=O)c2ccc(NC(=O)c3ccc(F)cc3)cc2OC[C@@H]1C	-2.15% (inactive)
O=C(O)CCCCCNc1ncnc2ccc(Br)cc12	-0.908% (inactive)
CCCNC(=O)N1[C@@H]2Cn3c(ccc(-c4ccc(OC)cc4)c3=O)[C@H]1[C@@H](C(=O)NC1CCC1)[C@@H]2CO	0.758% (inactive)
COc1cc(OC)c(C(=O)NCc2ccc3c(c2)OCO3)cc1OC	9.01% (inactive)
Cc1cccc(CS(=O)(=O)c2ncc(Cl)c(C(=O)Nc3ccc(F)cc3)n2)c1	60.6% (active)
COc1cccc(C(=O)Nc2ccc3c(c2)C(=O)N(C)C[C@@H](OC)[C@H](C)CN(C(=O)C2CCOCC2)[C@H](C)CO3)c1	-12.9% (inactive)
Cc1nnc(NC(=O)CSc2nccn2-c2cccc(C)c2C)s1	60.5% (active)
Cc1noc(C)c1NC(=O)N(C)C[C@H]1OCCCC[C@@H](C)Oc2ccc(NS(=O)(=O)c3ccc(Cl)cc3)cc2C(=O)N([C@@H](C)CO)C[C@H]1C	-7.3% (inactive)
COCC(=O)Nc1ccc2c(c1)OC[C@H](C)N(Cc1ccccc1)C[C@H](C)[C@@H](OC)CN(C)C2=O	20.9% (inactive)
COc1ccccc1CNC(=O)C[C@H]1C[C@H]2c3cc(NS(=O)(=O)c4ccc(F)cc4)ccc3O[C@H]2[C@@H](CO)O1	-1.41% (inactive)
CO[C@H]1CN(C)C(=O)c2cc(NS(=O)(=O)c3ccccc3)ccc2OC[C@H](C)N(C(=O)NC(C)C)C[C@@H]1C	-7.63% (inactive)
C[C@@H]1CN([C@@H](C)CO)C(=O)c2cc(NS(=O)(=O)c3ccccc3)ccc2O[C@@H]1CN(C)Cc1ccc(C(=O)Nc2ccccc2N)cc1	57.5% (active)
COc1ccc(-c2cnc3c(c2)C(=O)N([C@@H](C)CO)C[C@H](C)[C@@H](CN(C)C(=O)C2CC2)O3)cc1	-4.94% (inactive)
COc1cccc(S(=O)(=O)N[C@H]2CC[C@H](CCN)O[C@H]2CO)c1	-10.4% (inactive)
C[C@@H]1CN([C@H](C)CO)C(=O)c2cc(NS(=O)(=O)c3cn(C)cn3)ccc2O[C@@H]1CN(C)Cc1ccc(C(=O)Nc2ccccc2N)cc1	-4.91% (inactive)
COc1cccc(S(=O)(=O)N2C[C@@H]3N[C@H](C2)C3c2ccc(-c3cccc(C(=O)N(C)C)c3)cc2)c1 (stereo partly drawn)	10.3% (inactive) and 3.54% (inactive)
CCOc1ccccc1N1CCN(C(=O)c2ccc3[nH]c(C)c(C)c3c2)CC1	55.9% (active)

Structure (SMILES)	inhibition
Cc1ccc(C)c(S(=O)(=O)N2CCN(c3ncnc4sccc34)CC2)c1	51.5% (active)
Cc1cc(C(=O)Nc2cccc3c2O[C@H](CN(C)C(=O)Nc2ccccc2)[C@@H](C)CN([C@H](C)CO)C3=O)n(C)n1	-4.28% (inactive)
CC(=O)N(CN1C(=O)C2C3C=CC(C3)C2C1=O)c1cccc(Cl)c1 (stereo not drawn)	-2.77% (inactive)
CO[C@H](C(=O)N(C)C[C@@H]1OCc2ccccc2-c2c(n(C)c3ccccc23)C(=O)N([C@@H](C)CO)C[C@H]1C)c1ccccc1	8.3% (inactive)
O=C1CN(S(=O)(=O)c2ccccc2)C[C@H]2[C@H](c3ccc(C#CCc4ccccc4)cc3)[C@@H](CO)N12	-2.75% (inactive)
CC1(C(=O)NCC2CCOCC2)Cc2c(-c3cccc(C(N)=O)c3)ccnc2O1 (stereo not drawn)	0.349% (inactive)
CS(=O)(=O)N1CCN(C(=O)c2cc3ccccc3oc2=O)CC1	-13.4% (inactive)
COc1ccc(NC(=O)CCCC(=O)c2ccccc2)cc1	10.3% (inactive)
CN(C)CCCNC(=O)C[C@H]1CC[C@H]2[C@@H](COC[C@H](O)CN2CC2CCCCC2)O1	-0.386% (inactive)
O=C(c1ccccc1)N1CC(=O)N2[C@@H](CO)[C@H](c3ccc(C#CC4CC4)cc3)[C@@H]2C1	-6.36% (inactive)
Cc1ccc(S(=O)(=O)Nc2ccc3c(c2)C(=O)N([C@H](C)CO)C[C@H](C)[C@H](CN(C)Cc2ccc(C(=O)Nc4ccccc4N)cc2)OCCCC[C@@H](C)O3)cc1	8.6% (inactive)
C[C@H]1CN([C@@H](C)CO)C(=O)Cc2cc(NC(=O)CCCN(C)C)ccc2O[C@@H]1CN(C)Cc1ccc(-c2ccccc2)cc1	-8.76% (inactive)
COc1ccc(-c2noc(CNC(=O)C(C)Oc3ccccc3)n2)cc1 (stereo not drawn)	-7.08% (inactive)
O=C(C1CCC1)N1CC[C@@H]2[C@H]1c1cc(C#Cc3ccc(F)cc3)ccc1N[C@@H]2CO	11% (inactive)
Cc1onc(-c2ccccc2)c1C(=O)N=C(N)c1ccc(Cl)cc1	-16.4% (inactive)
COc1ccc(/C=C/c2noc(-c3ccccc3OC(C)=O)n2)cc1	6.55% (inactive)
C[C@@H]1CN([C@H](C)CO)C(=O)c2cc(NC(=O)Nc3ccc(F)cc3)ccc2O[C@@H](C)CCCCO[C@@H]1CN(C)CC1CCCCC1	58.8% (active)
Cc1cc(C(=O)Nc2ccc3c(c2)C(=O)N(C)[C@@H]2CC[C@@H](CC(=O)NC4CCCC4)O[C@@H]2CO3)no1	4.52% (inactive)
COc1ccc(CN(C)C[C@@H]2OCCCC[C@@H](C)Oc3ccc(NS(=O)(=O)c4ccc(C)cc4)cc3C(=O)N([C@@H](C)CO)C[C@H]2C)cc1	-18.8% (inactive)
COc1cccc(-c2cnc3c(NC(C)=O)cc(-c4cc(F)ccc4OC)cn23)c1	41.5% (inactive)
CO[C@@H]1CN(C)C(=O)c2ccc(NC(=O)Nc3c(C)noc3C)cc2OC[C@@H](C)NC[C@H]1C	1.67% (inactive)
N#Cc1cccc(-c2ccc(C3[C@H]4CNC[C@@H]3N4S(=O)(=O)c3ccc(-c4ccccc4)cc3)cc2)c1 (stereo partly drawn)	3.68% (inactive) and -7.87% (inactive)
C[C@H]1CCCCO[C@@H](CN(C)Cc2ccc(C(F)(F)F)cc2)[C@@H](C)CN([C@@H](C)CO)C(=O)c2cc(NC(=O)Nc3ccccc3)ccc2O1	19.3% (inactive)
